# The entries come from a sample that favours the strongest signals as a whole.
# B1: PX14379D-pdi-530-26-530 (Parabacteroides distasonis) (protein)
# chain: DETVYDKLPADDFGQSTAELNALIGNSHNTMKKFWTEYMHLSECSGSMAVTPTRRGGDWYDGGQYREIYMHTWTSQTSRVKSAWKAATEAIGTCNEAIRKLQNSEILTEEEKAQDVADLRGVRAFWIYVMMDYWGNIPLLTEFHPTDKVFPGNSSRQEVFDWLIQEVEEIKDICPPATTENYGSFTQGAAYSLLAKLYLNAEAWGVTFSGNAYQKVIDNCDKVMAMGYILEPNWKDNFSVTNENSKEAILAATFSSSDTGNDGNVKNELHNNTLHYKDYLSLGITASGTWNGICAQPEYVRLFDEEDARLDGTFLTGLMIDKSTGKPIMTDHNNELNHTIDVNMIPGMEYDGTNWSAVEQHDGARCFKWEFASDLTSSMGNDFHIFRLADIYLMKAEALLRGGGSVSEATALVNTIRERGYGNSDHNYATVTLKEVQLERRLELAWEVYSRQDDIRFGCFTTGMWPQSNCERKADDYLKLLPVSQDAWQVNPNLKQNPGYAAFSK
# Legend:
# Assay in all cases: glycan array binding signal (z-score within array); higher = stronger binding
# Settings in all cases: glycan notation: IUPAC condensed, linker removed
# [1] = molecular target: Fuc(a1-2)Gal(b1-3)GalNAc(a1-3)[Fuc(a1-2)]Gal(b1-4)GlcNAc
# In short: (§1)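 The binding signal is a Z-score computed within each array. Data were drawn from 3228 arrays in the Consortium for Functional Glycomics database, restricted to those with a known protein sequence. Scores were averaged over arrays of the same protein sequence at different concentrations or buffers, and over linkers, and negative values can be taken as non-binding.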
# [2] = molecular target: Fuc(a1-2)Gal(b1-4)GlcNAc(b1-2)Man(a1-3)[Fuc(a1-2)Gal(b1-4)GlcNAc(b1-2)Man(a1-6)]Man(b1-4)GlcNAc(b1-4)[Fuc(a1-6)]GlcNAc
# In short: as §1
# [3] = molecular target: Fuc(a1-2)Gal(b1-4)[Fuc(a1-3)]GlcNAc(b1-2)[Fuc(a1-2)Gal(b1-4)[Fuc(a1-3)]GlcNAc(b1-4)]Man(a1-3)[Fuc(a1-2)Gal(b1-4)[Fuc(a1-3)]GlcNAc(b1-2)Man(a1-6)]Man(b1-4)GlcNAc(b1-4)GlcNAc
# In short: as §1
# [4] = molecular target: Fuc(a1-2)Gal(b1-4)[Fuc(a1-3)]GlcNAc(b1-3)Gal(b1-4)[Fuc(a1-3)]GlcNAc(b1-3)Gal(b1-4)[Fuc(a1-3)]GlcNAc
# In short: as §1
# [5] = molecular target: Fuc(a1-2)Gal6S(b1-3)GlcNAc6S
# In short: as §1
# [6] = molecular target: Fuc(a1-2)[Gal(a1-3)]Gal(b1-4)GlcNAc(b1-2)Man
# In short: as §1
# [7] = molecular target: Fuc(a1-3)GlcNAc
# In short: as §1
# [8] = molecular target: Fuc(a1-3)[Gal(b1-4)]GlcNAc
# In short: as §1
# [9] = molecular target: Fuc(a1-3)[GalNAc(b1-4)]GlcNAc
# In short: as §1
# [10] = molecular target: Gal(a1-3)Gal(b1-3)[Fuc(a1-4)]GlcNAc(b1-2)Man(a1-3)[Gal(a1-3)Gal(b1-3)[Fuc(a1-4)]GlcNAc(b1-2)Man(a1-6)]Man(b1-4)GlcNAc(b1-4)GlcNAc
# In short: as §1
# [11] = molecular target: Gal(a1-3)Gal(b1-4)Glc
# In short: as §1
# [12] = molecular target: Gal(a1-3)[Gal(a1-4)]Gal(b1-4)GlcNAc
# In short: as §1
# [13] = molecular target: Gal(b1-3)GlcNAc(b1-6)Gal(b1-4)GlcNAc
# In short: as §1
# [14] = molecular target: Gal(b1-4)GlcNAc(b1-3)Gal(b1-3)GlcNAc
# In short: as §1
# [15] = molecular target: Gal(b1-4)GlcNAc(b1-3)Gal(b1-4)GlcNAc(b1-2)Man(a1-3)[Gal(b1-4)GlcNAc(b1-3)Gal(b1-4)GlcNAc(b1-2)Man(a1-6)]Man(b1-4)GlcNAc(b1-4)GlcNAc
# In short: as §1
# [16] = molecular target: Gal(b1-4)GlcNAc(b1-3)Gal(b1-4)GlcNAc(b1-3)Gal(b1-4)GlcNAc
# In short: as §1
# [17] = molecular target: Gal(b1-4)GlcNAc(b1-3)Gal(b1-4)GlcNAc(b1-3)Gal(b1-4)GlcNAc(b1-2)Man(a1-3)[Gal(b1-4)GlcNAc(b1-3)Gal(b1-4)GlcNAc(b1-3)Gal(b1-4)GlcNAc(b1-2)Man(a1-6)]Man(b1-4)GlcNAc(b1-4)GlcNAc
# In short: as §1
# [18] = molecular target: Gal(b1-4)GlcNAc(b1-3)Gal(b1-4)GlcNAc(b1-3)Gal(b1-4)GlcNAc(b1-3)Gal(b1-4)GlcNAc(b1-2)[Gal(b1-4)GlcNAc(b1-3)Gal(b1-4)GlcNAc(b1-3)Gal(b1-4)GlcNAc(b1-3)Gal(b1-4)GlcNAc(b1-6)]Man(a1-6)[Gal(b1-4)GlcNAc(b1-3)Gal(b1-4)GlcNAc(b1-3)Gal(b1-4)GlcNAc(b1-3)Gal(b1-4)GlcNAc(b1-2)Man(a1-3)]Man(b1-4)GlcNAc(b1-4)[Fuc(a1-6)]GlcNAc
# In short: as §1
# [19] = molecular target: Gal(b1-4)GlcNAc(b1-3)Gal(b1-4)GlcNAc(b1-3)Gal(b1-4)GlcNAc(b1-3)Gal(b1-4)GlcNAc(b1-3)Gal(b1-4)GlcNAc(b1-2)[Gal(b1-4)GlcNAc(b1-3)Gal(b1-4)GlcNAc(b1-3)Gal(b1-4)GlcNAc(b1-3)Gal(b1-4)GlcNAc(b1-3)Gal(b1-4)GlcNAc(b1-6)]Man(a1-6)[Gal(b1-4)GlcNAc(b1-3)Gal(b1-4)GlcNAc(b1-3)Gal(b1-4)GlcNAc(b1-3)Gal(b1-4)GlcNAc(b1-3)Gal(b1-4)GlcNAc(b1-2)Man(a1-3)]Man(b1-4)GlcNAc(b1-4)[Fuc(a1-6)]GlcNAc
# In short: as §1
# [20] = molecular target: Gal(b1-4)GlcNAc(b1-6)Gal(b1-4)GlcNAc
# In short: as §1
# [21] = molecular target: Gal3S(b1-3)GlcNAc
# In short: as §1
# [22] = molecular target: Gal3S6S(b1-4)GlcNAc6S
# In short: as §1
# [23] = molecular target: GalNAc(b1-4)GlcNAc(b1-2)Man(a1-3)[GalNAc(b1-4)GlcNAc(b1-2)Man(a1-6)]Man(b1-4)GlcNAc(b1-4)GlcNAc
# In short: as §1
# [24] = molecular target: GlcNAc(a1-4)Gal(b1-4)GalNAc
# In short: as §1
# [25] = molecular target: GlcNAc(b1-3)Gal(b1-4)GlcNAc(b1-2)Man(a1-3)[GlcNAc(b1-3)Gal(b1-4)GlcNAc(b1-2)Man(a1-6)]Man(b1-4)GlcNAc(b1-4)[Fuc(a1-6)]GlcNAc
# In short: as §1
# [26] = molecular target: GlcNAc(b1-3)Gal(b1-4)GlcNAc(b1-3)Gal(b1-4)GlcNAc(b1-2)Man(a1-3)[GlcNAc(b1-3)Gal(b1-4)GlcNAc(b1-3)Gal(b1-4)GlcNAc(b1-2)Man(a1-6)]Man(b1-4)GlcNAc(b1-4)GlcNAc
# In short: as §1
# [27] = molecular target: GlcNAc(b1-3)Gal(b1-4)GlcNAc(b1-3)Gal(b1-4)GlcNAc(b1-2)Man(a1-3)[GlcNAc(b1-3)Gal(b1-4)GlcNAc(b1-3)Gal(b1-4)GlcNAc(b1-2)Man(a1-6)]Man(b1-4)GlcNAc(b1-4)[Fuc(a1-6)]GlcNAc
# In short: as §1
# [28] = molecular target: GlcNAc6S(b1-3)Gal(b1-4)GlcNAc
# In short: as §1
# [29] = molecular target: Kdn(a2-3)Gal(b1-3)GlcNAc
# In short: as §1
# [30] = molecular target: Man(a1-2)Man(a1-3)[Man(a1-6)]Man(a1-6)[Man(a1-2)Man(a1-3)]Man(b1-4)GlcNAc(b1-4)GlcNAc
# In short: as §1
# [31] = molecular target: Man(a1-2)Man(a1-6)[Man(a1-3)]Man(a1-6)[Man(a1-2)Man(a1-2)Man(a1-3)]Man
# In short: as §1
# [32] = molecular target: Man(a1-3)[Man(a1-6)]Man(a1-6)[Man(a1-2)Man(a1-3)]Man(b1-4)GlcNAc(b1-4)GlcNAc
# In short: as §1
# [33] = molecular target: Man(a1-3)[Man(a1-6)]Man(a1-6)[Man(a1-3)]Man(b1-4)GlcNAc(b1-4)GlcNAc
# In short: as §1
# [34] = molecular target: Man(b1-4)GlcNAc
# In short: as §1
# [35] = molecular target: Neu5Ac(a2-3)Gal(b1-3)GalNAc(b1-3)Gal(a1-4)Gal(b1-4)Glc
# In short: as §1
# [36] = molecular target: Neu5Ac(a2-3)Gal(b1-3)GlcNAc(b1-2)Man
# In short: as §1
# [37] = molecular target: Neu5Ac(a2-3)Gal(b1-4)GlcNAc
# In short: as §1
# [38] = molecular target: Neu5Ac(a2-3)Gal(b1-4)GlcNAc(b1-2)Man(a1-3)[Neu5Ac(a2-3)Gal(b1-4)GlcNAc(b1-2)Man(a1-6)]Man(b1-4)GlcNAc(b1-4)[Fuc(a1-6)]GlcNAc
# In short: as §1
# [39] = molecular target: Neu5Ac(a2-3)Gal(b1-4)GlcNAc(b1-2)[Neu5Ac(a2-3)Gal(b1-4)GlcNAc(b1-4)]Man(a1-3)[GlcNAc(b1-4)][Neu5Ac(a2-3)Gal(b1-4)GlcNAc(b1-4)Man(a1-6)]Man(b1-4)GlcNAc(b1-4)GlcNAc
# In short: as §1
# [40] = molecular target: Neu5Ac(a2-3)Gal(b1-4)[Fuc(a1-3)]GlcNAc(b1-3)Gal(b1-4)[Fuc(a1-3)]GlcNAc(b1-3)Gal(b1-4)[Fuc(a1-3)]GlcNAc
# In short: as §1
# [41] = molecular target: Neu5Ac(a2-3)[Neu5Ac(a2-6)]GalNAc
# In short: as §1
# [42] = molecular target: Neu5Ac(a2-6)Gal(b1-4)GlcNAc(b1-2)Man(a1-3)[GlcNAc(b1-4)][Neu5Ac(a2-6)Gal(b1-4)GlcNAc(b1-2)Man(a1-6)]Man(b1-4)GlcNAc(b1-4)GlcNAc
# In short: as §1
# [43] = molecular target: Neu5Ac(a2-8)Neu5Gc(a2-3)Gal(b1-4)GlcNAc
# In short: as §1
# [44] = molecular target: Neu5Gc(b2-6)Gal(b1-4)GlcNAc
# In short: as §1
binder,measurement,setting,value
B1,glycan array binding signal (z-score),[1],-1.42
same,glycan array binding signal (z-score),[2],-0.233
same,glycan array binding signal (z-score),[3],-0.436
same,glycan array binding signal (z-score),[4],2.52
same,glycan array binding signal (z-score),[5],2.88
same,glycan array binding signal (z-score),[6],1.09
same,glycan array binding signal (z-score),[7],-0.715
same,glycan array binding signal (z-score),[8],-0.689
same,glycan array binding signal (z-score),[9],-0.221
same,glycan array binding signal (z-score),[10],2.48
same,glycan array binding signal (z-score),[11],-0.838
same,glycan array binding signal (z-score),[12],4.67
same,glycan array binding signal (z-score),[13],-1.22
same,glycan array binding signal (z-score),[14],-1.08
same,glycan array binding signal (z-score),[15],2.97
same,glycan array binding signal (z-score),[16],-0.298
same,glycan array binding signal (z-score),[17],1.92
same,glycan array binding signal (z-score),[18],3.06
same,glycan array binding signal (z-score),[19],1.59
same,glycan array binding signal (z-score),[20],0.063
same,glycan array binding signal (z-score),[21],-0.593
same,glycan array binding signal (z-score),[22],2.52
same,glycan array binding signal (z-score),[23],2.64
same,glycan array binding signal (z-score),[24],-0.622
same,glycan array binding signal (z-score),[25],0.749
same,glycan array binding signal (z-score),[26],2.91
same,glycan array binding signal (z-score),[27],2.19
same,glycan array binding signal (z-score),[28],0.56
same,glycan array binding signal (z-score),[29],-0.752
same,glycan array binding signal (z-score),[30],-1.26
same,glycan array binding signal (z-score),[31],-0.013
same,glycan array binding signal (z-score),[32],-0.447
same,glycan array binding signal (z-score),[33],-0.474
same,glycan array binding signal (z-score),[34],-1.02
same,glycan array binding signal (z-score),[35],0.43
same,glycan array binding signal (z-score),[36],0.26
same,glycan array binding signal (z-score),[37],-0.826
same,glycan array binding signal (z-score),[38],0.415
same,glycan array binding signal (z-score),[39],-0.482
same,glycan array binding signal (z-score),[40],-0.094
same,glycan array binding signal (z-score),[41],-1.44
same,glycan array binding signal (z-score),[42],0.549
same,glycan array binding signal (z-score),[43],12.8
same,glycan array binding signal (z-score),[44],-0.722
